From PubChem BioAssay AID1259422 (The Scripps Research Institute Molecular Screening Center, 2018)
Among all 640,000 compounds or so, about 9,300 (1.5%) were called active. Cut-off read from the data, not from the text of the source: active = inhibition above about 32%; inactive = the rest. Many of the other results were omitted from the sample, so actives are more common in it than they were.

Experiment: TEAD-YAP interaction inhibition, primary screen, TEAD-YAP interaction inhibitor project, luminescence, HEK-TIYL cells (AID 1259422);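 note: 0% = median of test compound wells and 100% = reference inhibitor wells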
Conditions: TEAD-Gal4/YAP UAS-luciferase luminescence, at 9.12 µM, hits give high values
With CC1CCc2sc(NC(=O)c3ccccc3F)c(C#N)c2C1 (configuration not stated) the inhibition was -31.8% (inactive).
For Cc1cc(/C=C2/NC(=O)NC2=O)c(C)n1-c1ccc2ccccc2c1, the inhibition was 7.98% (inactive).
With Cc1nc(-c2cncc(-c3ccc(F)cc3)c2)cc(=O)[nH]1 the inhibition was 5.59% (inactive).
With CC/C(=N/Nc1nnc2c(n1)[nH]c1ccccc12)c1ccccc1 the inhibition was 0.16% (inactive).
For CC(C(=O)O)c1ccc(NC(=O)OC(C)(C)C)cc1 (configuration not stated), the inhibition was 32.1% (active).
With CSc1nnc2c(n1)OC(c1ccc(N(C)C)cc1)Nc1ccc(Br)cc1-2 (configuration not stated) the inhibition was -2.24% (inactive).
With COC(=O)c1ccc2c(c1)C(=O)/C(=C\c1ccccc1O)O2 the inhibition was -31.1% (inactive).
For O=C(c1cc(-c2ccc(O)cc2)on1)N1CCOCC1, the inhibition was 50.7% (active).
In the case of Cc1nnc(NC(=O)CSc2nc(C(C)C)ccc2C#N)s1, the inhibition is reported as 62.8% (active).
For CC(=O)NC1C(Oc2ccc(C)cc2C)OC(COC(C)=O)C(OC(C)=O)C1OC(C)=O (configuration not stated), the inhibition was 0.55% (inactive).
For COC(=O)c1ccc(CSc2cc(N3CCN(c4ccccc4F)CC3)ncn2)o1, the inhibition was -17.6% (inactive).
In the case of COc1cc(C(=O)N/N=C/c2cccs2)ccc1O, the inhibition is reported as 2.59% (inactive).
With CC(C)n1cnc2c(NCCOc3ccccc3)nc(-c3ccc(C(=O)NC4CC4)cc3)nc21 the inhibition was 13.6% (inactive).
With COc1ccccc1-c1cc(C(F)(F)F)nc(S(=O)(=O)CCCC(=O)Nc2sc(C(N)=O)c(C)c2C(=O)OC(C)C)n1 the inhibition was -2.08% (inactive).
With C=CCn1c(=O)c(C(=O)Nc2cccc(Cl)c2)c(O)c2ccccc21 the inhibition was 3.7% (inactive).
With O=C(N/N=C/c1ccco1)c1cccc(F)c1 the inhibition was -63.8% (inactive).
With Cc1cccc(N2CC(O)=C(c3nc4ccccc4c(=O)[nH]3)C2=N)c1C the inhibition was 46.8% (active).
In the case of COc1ccc(OCC(=O)Nc2nc3ccc(C)cc3s2)cc1, the inhibition is reported as -5.48% (inactive).
With C=CCNc1c(C)c(C)nc2cc(-c3ccc(OC)c(OC)c3)nn12 the inhibition was -14.7% (inactive).
With COc1cc(Nc2nc(-c3ccc(C(=O)NC4CC4)cc3)nc3c2ncn3-c2ccsc2)cc(OC)c1OC the inhibition was 22.8% (inactive).
In the case of CCOC(=O)c1cnc2c(Cl)c(Cl)ccc2c1NCCOC(=O)c1cccnc1, the inhibition is reported as 0.48% (inactive).
In the case of CCN(CC)C(=O)c1cc2cc3ccc(OC)cc3nc2o1, the inhibition is reported as 58% (active).
In the case of C/C(CC(=O)NC1CCCCC1)=N\NC(=O)c1ccncc1, the inhibition is reported as 2.69% (inactive).
With O=C(Cc1c(F)cccc1Cl)Nc1ccc(Cl)cn1 the inhibition was -7.57% (inactive).
For O=C1CCCN1CCCNc1cc(-c2cccs2)ncn1, the inhibition was -13.2% (inactive).
With CCN(CC)C(=O)C1CCCN(c2cc(NCc3ccccc3)ncn2)C1 (configuration not stated) the inhibition was -14.4% (inactive).
With CCC(C(=O)NC(C)C)n1nc(C)c2sc3ccccc3c2c1=O (configuration not stated) the inhibition was 4.5% (inactive).
